This is part of a sample that, as a whole, favours compounds with a hit. Of some 83,000 tested, about 20% had one in any assay.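 In brief: 96-well plates, 48 h treatment, single concentration, percent growth endpoint.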 A number with no mark means an inactive call. Calls of active or inactive are those of the source. Rule for the calls: active = growth percent below 10; inactive = the rest.

Test systems include SR leukemia; RPMI-8226 leukemia; OVCAR-8 ovarian; OVCAR-5 ovarian; OVCAR-4 ovarian; SK-OV-3 ovarian; IGROV1 ovarian; OVCAR-3 ovarian; HS 578T breast; NCI/ADR-RES ovarian; T-47D breast; BT-549 breast; MDA-MB-435 melanoma; SW-620 colon; MCF7 breast; HCT-116 colon; HCC-2998 colon; KM12 colon.
Holding throughout (test): NCI-60 one-dose screen, 48 h (100 = growth as untreated, 0 = no growth, -100 = all killed)
Common to all, as to details: 10 µM unless noted

On to `CC(=O)N1N=C(c2ccc(Cl)cc2)CC1c1cn(-c2ccccc2)nc1-c1ccc([N+](=O)[O-])cc1` (centres undefined), for which the growth is 120% in the test on SR leukemia; 101% in the test with RPMI-8226 leukemia; 102% in the test on OVCAR-8 ovarian; 94% with OVCAR-5 ovarian; 85.6% in the test with OVCAR-4 ovarian; 96.5% with SK-OV-3 ovarian. The growth was 122% with IGROV1 ovarian; 106% in the test with OVCAR-3 ovarian; 125% with HS 578T breast; 135% in the test with NCI/ADR-RES ovarian; 86.9% in the test with T-47D breast; 89.7% with BT-549 breast. The growth in the test on MDA-MB-435 melanoma is 98.1%; in the test on SW-620 colon, 99%; in the test with MCF7 breast, 95.9%; in the test with HCT-116 colon, 97.1%; with HCC-2998 colon it was 231%; in the test with KM12 colon, 101%.

As for `Nc1ccc(S(=O)(=O)c2ccc(NO)cc2)cc1`, the growth in the test on SR leukemia is 129%; in the test on RPMI-8226 leukemia, 106%; in the test on OVCAR-8 ovarian, 95.6%; with OVCAR-5 ovarian, 80.4%; in the test on OVCAR-4 ovarian, 88.6%; in the test with SK-OV-3 ovarian, 94.2%. For the same compound, the growth in the test on IGROV1 ovarian is 1.89% (active); in the test on OVCAR-3 ovarian, 131%; in the test with HS 578T breast, 97%; in the test on NCI/ADR-RES ovarian, 90.3%; in the test on T-47D breast, 96.9%; in the test with BT-549 breast, 80%. Further, the growth in the test with MDA-MB-435 melanoma was 97.3%; in the test on SW-620 colon, 104%; with MCF7 breast, 95.1%; with HCT-116 colon, 98.9%; with HCC-2998 colon, 92.6%; in the test with KM12 colon, 116%.

For `C=CCSc1nnc(COc2ccc3c(C)c(Cc4ccccc4)c(=O)oc3c2C)o1`, the growth was 77.7% in the test with SR leukemia; 99.9% in the test with RPMI-8226 leukemia; 97.6% with OVCAR-8 ovarian; 104% in the test on OVCAR-5 ovarian; 96.1% in the test with OVCAR-4 ovarian; 108% with SK-OV-3 ovarian. For the same compound, the growth is 112% in the test on IGROV1 ovarian; 108% with OVCAR-3 ovarian; 94.5% in the test on HS 578T breast; 98% in the test with NCI/ADR-RES ovarian; 96% with T-47D breast; 100% in the test with BT-549 breast. The growth is 103% in the test on MDA-MB-435 melanoma; 99.2% with SW-620 colon; 95.7% in the test with MCF7 breast; 95.6% with HCT-116 colon; 104% in the test with HCC-2998 colon; 101% in the test with KM12 colon.

With `CC(O)c1cc[cH-]c1.[Fe+2].c1cc[cH-]c1` (centres undefined), the growth is 90.2% in the test with SR leukemia; 102% with RPMI-8226 leukemia; 100% in the test on OVCAR-8 ovarian; 100% with OVCAR-5 ovarian; 114% with OVCAR-4 ovarian; 99.6% in the test on SK-OV-3 ovarian. Moreover, the growth is 106% in the test with IGROV1 ovarian; 108% with OVCAR-3 ovarian; 104% in the test with HS 578T breast; 102% in the test with NCI/ADR-RES ovarian; 101% with T-47D breast; 95.5% with BT-549 breast. In addition, the growth in the test with MDA-MB-435 melanoma is 104%; in the test on SW-620 colon, 103%; in the test with MCF7 breast it was 103%; in the test with HCT-116 colon it was 94.1%; in the test on HCC-2998 colon, 109%; in the test with KM12 colon it was 103%.

Regarding `CCC(C)(C)c1ccc(OCCCCCCN2CCNCC2)cc1`, the growth with SR leukemia is -2.78% (active); with RPMI-8226 leukemia it was -16.4% (active); in the test with OVCAR-8 ovarian, 75.2%; with OVCAR-5 ovarian it was 91.6%; in the test on OVCAR-4 ovarian, 70%; in the test on SK-OV-3 ovarian, 101%. For the same compound, the growth in the test on IGROV1 ovarian is 87.3%; in the test on OVCAR-3 ovarian, 69.4%; in the test with HS 578T breast, 64.2%; in the test on NCI/ADR-RES ovarian, 76.4%; in the test on T-47D breast, 40%; in the test with BT-549 breast, 89.1%. Besides, the growth was 25.9% in the test on MDA-MB-435 melanoma; -10.4% (active) in the test with SW-620 colon; 4.81% (active) with MCF7 breast; 6.39% (active) in the test on HCT-116 colon; -13.5% (active) in the test on HCC-2998 colon; 25.2% in the test on KM12 colon.

As to `COc1cc(Cn2ccc3c2-c2oncc2CC3)cc(OC)c1`, the growth was 24.1% in the test on SR leukemia; 35.2% in the test with RPMI-8226 leukemia; 49% with OVCAR-8 ovarian; 57% in the test on OVCAR-5 ovarian; 61.7% in the test on OVCAR-4 ovarian; 24.6% with SK-OV-3 ovarian. Besides, the growth in the test with IGROV1 ovarian is 26.2%; in the test with OVCAR-3 ovarian it was 4.85% (active); in the test on HS 578T breast it was 32.4%; in the test with NCI/ADR-RES ovarian it was -13.9% (active); in the test on T-47D breast, 32.2%; with BT-549 breast, 32.9%. Also, the growth in the test with MDA-MB-435 melanoma was -37% (active); in the test with SW-620 colon it was 18%; with MCF7 breast, 6.18% (active); in the test with HCT-116 colon it was 14.7%; in the test on HCC-2998 colon, 61.6%; with KM12 colon it was 24.5%.

Take `CC(=O)OC1CC2C3CCC4C[C@@H](NC(=O)C=C(C)C)CC[C@]4(C)C3CC[C@]2(C)[C@H]1C(C)N(C)C` (some centres undefined): the growth with SR leukemia was -21% (active); with RPMI-8226 leukemia it was 13.9%; in the test on OVCAR-8 ovarian, 45.1%; in the test on OVCAR-5 ovarian, 58.9%; in the test with OVCAR-4 ovarian it was -8.18% (active); with SK-OV-3 ovarian it was 25.8%. The growth in the test on IGROV1 ovarian is 33.6%; in the test on OVCAR-3 ovarian, -4.96% (active); in the test on HS 578T breast, 0.863% (active); with NCI/ADR-RES ovarian it was 41.7%; in the test on T-47D breast it was -22.3% (active); in the test with BT-549 breast, 22.5%. The growth with MDA-MB-435 melanoma is -45.4% (active); in the test with SW-620 colon, -72.5% (active); in the test on MCF7 breast, 1.95% (active); in the test on HCT-116 colon, -70.4% (active); in the test on HCC-2998 colon, -51.9% (active); in the test on KM12 colon it was 1.6% (active).

On to `COc1nc(OC)nc(-c2cc(-c3cc(OC)c(OC)c(OC)c3)no2)n1`, for which the growth with SR leukemia was 95.6%; with RPMI-8226 leukemia it was 90.4%; in the test with OVCAR-8 ovarian, 98.3%; in the test with OVCAR-5 ovarian it was 115%; with OVCAR-4 ovarian it was 106%; in the test on SK-OV-3 ovarian, 116%. Moreover, the growth in the test with IGROV1 ovarian is 121%; in the test with OVCAR-3 ovarian, 116%; in the test with HS 578T breast, 95.2%; in the test with NCI/ADR-RES ovarian it was 98.9%; in the test on T-47D breast, 103%; with BT-549 breast, 120%. In addition, the growth with MDA-MB-435 melanoma was 111%; with SW-620 colon, 102%; with MCF7 breast, 93.7%; in the test on HCT-116 colon, 105%; in the test with HCC-2998 colon, 112%; with KM12 colon it was 102%.

For the origin of these results see PubChem BioAssay (NCI).
